# Hit rate of the full screen: of about 140,000 compounds, about 4,300 (3.1%) were called active. About 21% were inconclusive and are not listed. Only a selection was taken, and actives are over-represented in it overall. A number with no mark means an inactive call.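 Rule for the calls: active = readout at or below -70, meaning at least 70% loss of cells showing the perinucleolar compartment, a nuclear body marking cancer cells; inconclusive = readout between -30 and a set limit; inactive = the rest.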
# Assay: High Content Assay for Compounds that inhibit the Assembly of the Perinucleolar Compartment;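 note: plate controls were DMSO wells for no effect and camptothecin positive control wells for full effect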
# Conditions: PC3M PTB-GFP, PNC prevalence imaging, 16 h; at 10 µM; active compounds read low
# Method in brief: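 Compounds are pinned in duplicate onto adhered PC3M cells stably expressing GFP-tagged PTB and incubated 16 h at 37 C. Cells are then fixed, nuclei stained with Hoechst, and PNC-positive cells counted.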
row,Compound,"activity change (PNC), negative = inhibition"
1,CCc1nnc(NC(=O)C2CC(=O)N(c3ccc4c(c3)OCCO4)C2)s1 (stereo not given),-107% (active)
2,Cc1ccc(CC(=O)Nc2ccc(OC(F)F)c(Cl)c2)cc1C,5.84%
3,CCCCC(CC(C)O)c1n[nH]c(=S)n1-c1ccccc1 (stereo not given),4.51%
4,Cc1[nH]c2ccccc2c1C(=O)COC(=O)c1c(-c2ccccc2)noc1C,-121% (active)
5,Cc1cc(NC(=O)Nc2ccccc2)n(-c2ccccc2)n1,15.1%
6,CCc1ccccc1NC(=O)CN(C)C(=O)COc1ccc(C)nc1[N+](=O)[O-],-8.07%
7,Cc1ccc(S/C(=N\S(=O)(=O)c2ccc(Cl)cc2)c2ccccc2)cc1,-26.8%
8,CCn1nc(C(=O)OCC(=O)N2c3ccccc3CC2C)c2ccccc2c1=O (stereo not given),-8.81%
9,CCOc1ccc(C(=O)Nc2nccs2)cc1[N+](=O)[O-],8%
10,CCCC(=O)C1CCN(Cc2ccccc2)CC1,-25.7%
11,O=C(/C=C/NCc1ccc(F)cc1)c1ccccc1,-6.98%
12,Cc1cc2c(c(=O)n1Cc1ccco1)C(c1ccccc1)C(C#N)=C(N)O2 (stereo not given),-6.34%
13,O=C(NNC(=S)NCc1ccccc1)c1ccc(OC(F)F)cc1,-4.88%
14,COc1ccc(S(=O)(=O)NC(C)C(=O)Nc2cccc([N+](=O)[O-])c2)cc1 (stereo not given),-19.9%
15,Cc1ccccc1N1CCN(CCCOc2ccc3c(C)cc(=O)oc3c2)CC1,-23.3%
16,COc1ccc(NC(=O)Cn2c(=O)n(Cc3ccco3)c(=O)c3ccccc32)cc1,-2.68%
17,CCN(CC)S(=O)(=O)c1ccc2[nH]cc(C(=O)NCCc3ccccc3)c(=O)c2c1,-4.74%
18,Cc1ccc(OCc2nnc(NC(=O)OCC(C)C)s2)cc1,26.9%
19,O=C(Nc1ccc2c(c1)OCO2)c1ccc(N2C(=O)c3ccccc3C2=O)cc1,-11%
20,COc1ccc(C)cc1S(=O)(=O)N(CC(=O)Nc1cccc([N+](=O)[O-])c1)c1ccc(C)cc1,-81.9% (active)
21,Cc1ccc(C)c(NC(=O)CSc2nc3c(oc4ccccc43)c(=O)n2-c2ccccc2)c1,-5.79%
22,Cc1scc(C(=O)NNC(=S)NCC(C)C)c1C,-6.46%
23,O=C(Nc1cc(C(F)(F)F)ccc1Cl)c1cc(C2CC2)on1,-19.5%
24,O=C(CC(NS(=O)(=O)c1ccc(Cl)cc1)c1ccco1)NC1CCCC1 (stereo not given),-84.2% (active)

row,Compound,"activity change (PNC), negative = inhibition"
1,O=C(CCCN1C(=O)c2cccc3cccc(c23)C1=O)N1CCN(Cc2ccc3c(c2)OCO3)CC1,-24.4%
2,O=C(CN1CCN(S(=O)(=O)c2ccc(F)cc2)CC1)Nc1ccccc1F,-12%
3,CSc1ccc(S(=O)(=O)NC2CCCCC2)cc1,-23.3%
4,N#C/C(=C\c1ccccc1C(F)(F)F)C(=O)Nc1ccccc1F,-16.5%
5,CC(=O)Nc1ccc(SCC(=O)Nc2ccccc2Oc2ccccc2)cc1,-10.5%
6,CCOC(=O)c1sc(NC(=O)COc2ncnc3ccccc23)c(C(=O)OCC)c1C,-95.9% (active)
7,O=C(CNCCO)NC12CC3CC(CC(C3)C1)C2,20.6%
8,S=C(NCCc1ccccc1)NCc1ccccc1Cl,29.5%
9,CNC(=S)N1CCN(c2ccccn2)CC1,-10.5%
10,Cc1ccnc(N2CCCC(C(=O)Nc3cc(F)ccc3C)C2)n1 (stereo not given),-22.4%
11,Cc1ccc(C(=O)OCC(=O)NCc2ccc3c(c2)OCO3)s1,-9.27%
12,CCOC(=O)c1[nH]c2c(c1-c1ccccc1)C(=O)CC(c1ccc(Cl)cc1)C2 (stereo not given),35.7%
13,CCOc1ccc(NC(=O)CSc2ncnc3c2sc2ccccc23)cc1,42.2%
14,COC(=O)c1ccc(NCC(=O)c2ccccc2)cc1,-26.4%
15,COCc1cc(C)nc2sc3c(=O)n(-c4cccc5ccccc45)nnc3c12,0.942%
16,CCOc1ccccc1N1CCN(C(=S)Nc2ccc(S(N)(=O)=O)cc2)CC1,-28.8%
17,CC1=C(C(=O)Nc2cc(C)ccn2)C(c2cnn(C)c2)C2=C(CC(c3ccccc3)CC2=O)N1 (stereo not given),20.8%
18,Cc1cccc(OCCNC(=S)NC(=O)c2cccnc2)c1,17.2%
19,COc1ccccc1NC(=O)C1=C(C)Nc2nc3ccccc3n2C1c1cccs1 (stereo not given),-82.7% (active)
20,C/C(CC(=O)Nc1cccc(F)c1)=N\NC(=O)C(=O)NC1CCCCC1,0.469%
21,Cc1ccc(S(=O)(=O)N(C)C)cc1NC(=O)/C=C/c1cccs1,-119% (active)
22,N#Cc1ccccc1Sc1ccccc1C(=O)OCC(=O)NC1CCCCC1,33.1%
23,Cc1nn(-c2ccccc2)c(Cl)c1/C=C/C(=O)c1ccc(O)cc1,-91.6% (active)
24,COc1ccc(Nc2cc(C)nc(-n3nc(C)cc3C)n2)cc1,-93.3% (active)

row,Compound,"activity change (PNC), negative = inhibition"
1,CCCOC(=O)c1[nH]c2c(c1C)C(=O)CC(c1cc(OC)c(OC)c(OC)c1)C2 (stereo not given),10.3%
2,O=C(NC(=S)Nc1ccc2oc(=O)ccc2c1)c1ccc(-c2cccc(Cl)c2Cl)o1,-8.36%
3,CN(C)c1ccc(/C=N/N(Cc2ccccc2)c2ccccc2)cc1,-6.4%
4,CC(C)(C)NC(=O)c1cccc(NC(=O)Cc2ccc(Br)cc2)c1,-14.3%
5,COc1ccc(/C(N)=N/OC(=O)Cc2ccccc2)cc1,17.5%
6,Cc1cc(C)c2c(c1)cc(C)c1nnc(SCC(=O)Nc3cc(C)on3)n12,-88.4% (active)
7,S=C(NCCc1ccccc1)NCC1CCCO1 (stereo not given),-9.43%
8,Cc1cc(C)nc(N(C#N)CC(=O)Nc2ccccc2)n1,-18.1%
9,O=C(c1cc(-c2ccc(O)cc2)on1)N1CCCc2ccccc21,-28.7%
10,O=S(=O)(/N=C(/Nc1ccccn1)c1ccccc1)c1ccc(Cl)cc1,-25.2%
11,O=C(Cc1ccccc1)NC(=S)Nc1ccc(N2CCCCC2)cc1,-26.1%
12,O=C(NC(=S)N1CCN(Cc2ccccc2)CC1)c1ccccc1,-17%
13,Cc1[nH]c2ccccc2c1C(=O)CSCC(=O)O,-15.7%
14,O=C(Nc1nc2ccccc2s1)c1ccc2c(c1)OCO2,62.8%
15,O=C(NC(=S)NC1CCSC1=O)c1ccccc1F (stereo not given),12.8%
16,COC(=O)c1c(NC(=O)c2cccs2)sc2c1CCCC2,-6.02%
17,Cc1ccc(CN2CCN(/N=C/c3cccnc3)CC2)c(C)c1,-5.48%
18,COc1ccc(-c2cc(C(=O)NC(Cc3c[nH]c4ccccc34)C(=O)O)c(C)o2)cc1OC (stereo not given),41%
19,CC1=C(C(=O)Nc2ccccc2)C(c2ccco2)C(C#N)=C(SCC(N)=O)N1 (stereo not given),-15.2%
20,COc1ccccc1N1CCN(C(=O)c2cc(-c3ccc(Br)cc3)on2)CC1,15.5%
21,CCOC(=O)C1CCN(C(=O)/C=C/c2cc(OC)c(OC)c(OC)c2)CC1,5.16%
22,O=C(/C=C/c1ccc(Cl)cc1)N1CCN(c2ccccc2[N+](=O)[O-])CC1,-91.4% (active)
23,N/C(=N\OS(=O)(=O)c1cccc([N+](=O)[O-])c1)c1ccncc1,-108% (active)
24,Cc1ccc(N2CCN(c3ccc(C)cc3)C2c2ccccn2)cc1,-81.6% (active)

row,Compound,"activity change (PNC), negative = inhibition"
1,CCOC(=O)c1sc(NC(=O)c2cc(S(=O)(=O)N3CCOCC3)ccc2C)nc1C,-23.4%
2,Fc1ccc(N2N=C(c3cccs3)CC2c2ccco2)c(F)c1 (stereo not given),17.8%
3,CC(C)(C)CC(C)(C)NCC(O)COCCOc1ccc(Br)cc1 (stereo not given),6.23%
4,COc1ccc(NC(=O)CN2CCN(S(=O)(=O)c3ccc(F)cc3)CC2)cc1Cl,-123% (active)
5,CCOC(=O)c1[nH]c2ccc(OC)cc2c1NC(=O)N1CCOCC1,-102% (active)
6,Cc1ccc(SC(=O)COc2ccc(C)c(C)c2)cc1,-106% (active)
7,CCOC(=O)C1=C(C)N=c2s/c(=C\C(=O)OC)c(=O)n2C1c1ccc(OC)cc1 (stereo not given),0.912%
8,CC(=O)Nc1ccc(NC(=O)c2sc3nc4c(c(-c5ccc(C)cc5)c3c2N)CCC4)cc1,14%
9,CNC(=O)NC(=O)C(OC(=O)c1cccc(S(=O)(=O)N2CCCCC2)c1)c1ccccc1 (stereo not given),-3.58%
10,O=C(CC1NCCNC1=O)Nc1cc(Cl)cc(Cl)c1 (stereo not given),29.9%
11,CCCCOc1ccc(C(=O)NN2CCN(C)CC2)cc1,15.4%
12,O=C(c1ccccc1-c1ccccc1)N1CCOCC1,-12%
13,O=[N+]([O-])c1cccc(S(=O)(=O)N2CCCCCC2)c1,-7.16%
14,S=C(NCc1ccc(Cl)cc1)NC1CCCCC1,32.1%
15,COc1ccc(-c2cc3ccc(OCc4nn[nH]n4)cc3oc2=O)cc1,-119% (active)
16,COC(=O)c1cnn2c(C(F)(F)F)cc(-c3ccco3)nc12,48.3%
17,CC(C)(C)n1nnc(CCc2nnn(C(C)(C)C)n2)n1,-91.9% (active)
18,O=C(NCCN1CCOCC1)[C@H](Cc1ccccc1)N1C(=O)c2ccccc2C1=O,-13.4%
19,O=C(CNC(=O)Cc1ccccc1)NCC(=O)OCC(=O)c1ccccc1Cl,90.5%
20,COc1cc(OC)cc(C(=O)Nc2ccc(S(=O)(=O)Nc3cc(C)on3)cc2)c1,-25.6%
21,O=C(N/N=C/c1ccc(Br)o1)c1cncc(Br)c1,-10.5%
22,O=C(N/N=C/c1ccccn1)C12CC3CC(CC(C3)C1)C2,-19.1%
23,COc1ccc(OC)c(NC(=O)Cn2c(=O)oc3ccccc32)c1,0.891%

# — PubChem BioAssay AID2417 (National Center for Advancing Translational Sciences (NCATS), 2010)
